# Reference: PubChem BioAssay AID1626 (SRMLSC, 2009)
# Values joined by “and” are separate entries in the source; they are usually repeats but may differ in a detail not shown here. Identical values can stand only once. Out of some 220,000 compounds screened, about 2,000 (0.91%) were called active. Not shown: some 2% with an inconclusive outcome. Cut-off read from the data, not from the text of the source: inconclusive = inhibition above about 80% without an active follow-up result; inactive = below that; test concentration not stated here. The list is a sample of the results. Results with a measured potency or affinity are listed apart.
# Test: M. tuberculosis H37Rv growth inhibitors, H37Rv strain (AID 1626);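 note: bacteria incubated seven days before Alamar blue readout; 0% = bacteria only wells and 100% = bacteria with antibiotic wells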
# Details: stronger effect = higher value, concentration not given here
row,Structure (SMILES),inhibition
1,Cc1ccccc1CNC(=O)CCc1ccccc1,-2.14% (inactive)
2,CCc1ccc(Oc2ncnc(N)c2[N+](=O)[O-])cc1,-1.27% (inactive)
3,NC(=O)c1cc2n(n1)C(C(F)(F)F)CC(c1ccco1)N2 (stereo not given),-17% (inactive)
4,Cc1ccc2nc3c(nc2c1)-c1ccccc1C3=O,-8.47% (inactive)
5,Cc1ccc2nc(-c3ccccc3)c(-c3ccccc3)nc2c1,1.48% (inactive)
6,O=C(CN1CCN(S(=O)(=O)c2ccccc2)CC1)Nc1ccc2c(c1)OCO2,-8.01% (inactive)
7,Nc1ncccc1OCc1cccc(C(F)(F)F)c1,16.6% (inactive)
8,COc1ccc2nc(C(F)(F)Cl)c(C#N)c(N)c2c1,-0.68% (inactive)
9,O/N=C/c1ccc2cccc(O)c2n1,3.62% (inactive)
10,COc1ccc(C(=O)N/N=C/c2ccc3cccc(O)c3n2)cc1,64.5% (inactive)
11,O=C(Cc1ccccc1)N/N=C/c1ccc2cccc(O)c2n1,22.8% (inactive)
12,O=C(O)c1ccc(/C=C/c2ccc3cccc(O)c3n2)cc1,74.2% (inactive)
13,COc1cc2c(cc1NC(=O)C(C)Sc1ccc(C)cc1)oc1ccccc12 (stereo not given),9.39% (inactive)
14,CCOC(=O)CON1C(=O)C(=O)N(OCC(=O)OCC)[C@H]2CCCC[C@H]21,2.73% (inactive)
15,COc1ccc(-c2[nH]ncc2CN2CCSCC2)c(OC)c1,-1.11% (inactive)
16,COc1ccc(-n2c(SCC(=O)Nc3ccccc3)nc3c(c2=O)SCC3)cc1,6.14% (inactive)
17,CCCC(CCC)C(=O)Nc1ccncc1,-10.4% (inactive)
18,CCCCCCOc1ccc(/C(N)=N/O)cc1,5.99% (inactive)
19,C=CCC(=O)OCCCCCCOc1ccc(C(=O)O)cc1,-13.9% (inactive)
20,CC1(C)Cc2c(c(=S)nc(-c3ccccc3)n2CCO)CO1,7.44% (inactive)
21,O=C(O)Cc1sc(NCc2ccco2)nc1-c1ccccc1,8.81% (inactive)
22,O=C(Nc1ccc(S(=O)(=O)Nc2nccs2)cc1)C1CC(=O)N(c2ccccc2)C1 (stereo not given),-6.74% (inactive)
23,COc1ccc(Br)cc1/C=N/NC(=O)c1ccco1,-2.04% (inactive)
24,O=C(NCc1ccc(Cl)cc1)C(=O)Nc1nccs1,1.96% (inactive)
25,Cc1ccc(CNC(=O)C(=O)Nc2nccs2)cc1,10.4% (inactive)

row,Structure (SMILES),inhibition
1,O=C(/C=C/c1ccc(Br)cc1)NC(=O)c1ccccc1O,5.02% (inactive)
2,CC(/C=C\c1cccnc1)=C/C(=O)O,1.6% (inactive) and 0.21% (inactive)
3,Cc1cccc(NC(=O)c2cccnc2)c1,1.57% (inactive)
4,O=C(/C=C/c1cccnc1)c1ccc(NC(=O)c2cccc(Br)c2)cc1,8.79% (inactive)
5,CC(/C=C\c1ccccc1)=C/C(=O)O,2.72% (inactive)
6,O=C(O)/C=C/c1cccnc1,-0.59% (inactive)
7,O=C(/C=C/c1ccccc1)NC(=O)c1ccccc1O,-10.8% (inactive)
8,O=C(O)CCC(=O)/C=C/c1ccccc1,-6.33% (inactive)
9,CCC/C=N/NC(=O)c1cc(Br)ccc1O,-8.13% (inactive)
10,COc1cccc(-c2nc(N3CCN(c4ccccc4)CC3)c3ccccc3n2)c1O,-0.61% (inactive)
11,CN1C=CC=C/C1=C1\SC(=S)N(CC(=O)O)C1=O,-3.47% (inactive)
12,Cc1cccc(Cc2nnc(CCC(=O)NCc3ccncc3C)o2)c1,-3.05% (inactive)
13,O=C(C1=NN[C@@H]2C(=O)N(c3cccc(C(F)(F)F)c3)C(=O)[C@H]12)c1cnccn1,-13.3% (inactive)
14,S=C1NC(c2cccs2)=CC(c2ccc(Br)cc2)N1 (stereo not given),12.7% (inactive)
15,COc1ccc(CC(=O)OCC(=O)Nc2cccc(Cl)c2)cc1,-0.87% (inactive)
16,CC(C)(CN1CCCCC1)NS(=O)(=O)c1ccc(Cl)cc1,3.88% (inactive)
17,CN(C)/C=C(\C#N)C(=O)Nc1ccc(F)cc1,-3.02% (inactive)
18,O=C(COC(=O)CNC(=O)c1cccc([N+](=O)[O-])c1)Nc1cccc(S(=O)(=O)N2CCCC2)c1,-1.39% (inactive)
19,C#CCOCCOCCOCCNc1nc(N2CCN(C(=O)C([C@@H](C)CC)n3cc(C(N)CO)nn3)CC2)nc(N2CCN(C(=O)C([C@@H](C)CC)n3cc(C(N)COC(=O)C(F)(F)F)nn3)CC2)n1 (stereo not given in full),-11.1% (inactive)
20,CCOC(=O)NC(=O)c1cn(Nc2ncc(Cl)cc2C(F)(F)F)c(=O)[nH]c1=O,-8.73% (inactive)
21,CCOC(=O)N1CCC(NC(=O)Cn2c3c(c(-c4ccccc4Cl)cc2=O)CCC3)CC1,-2.35% (inactive)
22,CCOC(=O)Cn1c2c(c(=N)c3c1CCC3)CCCC2,-4.08% (inactive)
23,CCNC(=S)N1CCC(c2nc3ccccc3s2)CC1,-0.93% (inactive)
24,O=C(NCc1cccnc1)c1cccc(S(=O)(=O)N2CCOCC2)c1,0.09% (inactive)
25,c1ccc2c(c1)CCc1c-2nc2ccccc2c1N1CCOCC1,4.28% (inactive)

row,Structure (SMILES),inhibition
1,COc1ccc2c(-c3ccccc3)cc(N3CCOCC3)nc2c1,-14.6% (inactive)
2,Cc1cccn2cc(-c3ccc(S(=O)(=O)N4CCCCC4)cc3)nc12,0.16% (inactive)
3,c1ccc2c(N3CCCC3)nc(-c3ccncc3)nc2c1,6.26% (inactive)
4,CC1CCN(c2nc(-c3ccccc3O)nc3ccccc23)CC1,-2.32% (inactive)
5,Oc1ccccc1-c1nc(N2CCCC2)c2ccccc2n1,-6.53% (inactive)
6,c1ccc2c(c1)nc(N1CCCCCC1)c1ccccc12,3.85% (inactive)
7,c1ccc2c(c1)nc(N1CCCCC1)c1ccccc12,12.2% (inactive)
8,CN1CCN(c2nc(-c3ccncc3)nc3ccccc23)CC1,3.8% (inactive)
9,c1ccc2c(N3CCCCC3)nc(N3CCCC3)nc2c1,-8.46% (inactive)
10,CC1CCN(c2ncnc3ccccc23)CC1,-8.39% (inactive)
11,CC(C)(C)NS(=O)(=O)c1cc(C(=O)O)ccc1Cl,-11.1% (inactive)
12,Cc1c(C#N)c(=O)c(-[n+]2ccccc2)c([S-])n1-c1ccc(Cl)cc1,3.17% (inactive)
13,O=C(O)c1ccc(NC2=C(n3nnc4ccccc43)C(=O)c3ccccc3C2=O)cc1,-3.22% (inactive)
14,Cc1cc([N+](=O)[O-])c(Cl)cc1NC(=O)C(C)C,-3.38% (inactive)
15,O=C(O)c1ccc2c(c1)-c1nc3ccccc3n1C2=O,-6.82% (inactive)
16,COc1ccc(-c2ccc3ccccc3n2)cc1OC,12.8% (inactive)
17,Cc1ccc(C)c(NC(=S)N2CCN(Cc3ccccc3)CC2)c1,-5.34% (inactive)
18,Cc1cc(C)cc(N(C(C)C(=O)N2CCCCC2)S(C)(=O)=O)c1 (stereo not given),7.53% (inactive)
19,O=C(COc1ncnc2ccccc12)N1CCN(c2ccccc2)CC1,5.1% (inactive)
20,NNC(=O)c1ccc2ccccc2n1,27% (inactive)
21,COC(=O)c1ccc2ccccc2n1,-11.4% (inactive)
22,CCOc1ccc(-n2cc(-c3ccccc3)c3c(=O)[nH]cnc32)cc1,64.1% (inactive)
23,COc1ccc(-n2cc(-c3ccccc3)c3c(N4CCN(CCO)CC4)ncnc32)cc1,0.66% (inactive)
24,O=P1(Oc2ccccc2)OCCCS1 (stereo not given),12.1% (inactive)
25,COC(=O)CC(c1ccc(F)cc1)n1c(C)ccc1C (stereo not given),-0.04% (inactive)

row,Structure (SMILES),inhibition
1,c1ccc(Nc2nc(NCC3CCCO3)c3ccccc3n2)cc1 (stereo not given),2.76% (inactive)
2,Cc1ccccc1Nc1nc(NCc2ccco2)c2ccccc2n1,1.73% (inactive)
3,c1ccc(CN2CCC(Nc3ncnc4sccc34)CC2)cc1,7.78% (inactive)
4,Oc1ccccc1-c1nc(NCc2ccco2)c2ccccc2n1,-6.38% (inactive)
5,c1cncc(-c2nc(NCc3ccco3)c3ccccc3n2)c1,-4.8% (inactive)
6,Oc1ccccc1-c1nc(NCC2CCCO2)c2ccccc2n1 (stereo not given),9.18% (inactive)
7,c1ccc(CN2CCC(Nc3nc(-c4cccnc4)nc4ccccc34)CC2)cc1,11.5% (inactive)
8,Fc1ccccc1-c1nc(NCc2ccco2)c2ccccc2n1,0.67% (inactive)
9,CCCn1c(CN2CCN(c3cccc(Cl)c3)CC2)nc2c1c(=O)n(C)c(=O)n2C,7.42% (inactive)
10,Cc1cc(C)nc(-n2ncc3c2CC(c2ccc(F)cc2)CC3=O)n1 (stereo not given),-3.92% (inactive)
11,CCCN1CCN(C(=O)Cn2c(=O)oc3cc(S(=O)(=O)NCc4ccccc4)ccc32)CC1,0.47% (inactive)
12,O=C1CCC/C1=c1\s/c(=C\c2cccnc2)c(=O)n1-c1ccccc1,-3.57% (inactive)
13,CCCCCCCCC(=O)NNC(=O)c1c(O)c2ccccc2n(CCC)c1=O,1.3% (inactive)
14,CCOC(=O)c1sc2nc(CC(=O)OC)nc(NCc3ccc(F)cc3)c2c1C,-2.66% (inactive)
15,CC(NC(=O)c1cccc(N2CCCC2=O)c1)c1ccc2c(c1)OCCO2 (stereo not given),-0.45% (inactive)
16,COCC(N)(c1ccccc1)c1nc2ccccc2n1C (stereo not given),-3.7% (inactive)
17,Cn1c(Cc2ccccc2)nnc1SCC(=O)N1CCCCC1,-3.96% (inactive)
18,CCOC(=O)c1sc2nc(C)c3c(c2c1N)CC(C)(C)OC3,-1.95% (inactive)
19,N#CCCN(C(=O)COC(=O)C1CCN(S(=O)(=O)c2cccs2)CC1)c1ccccc1,3.1% (inactive)
20,CCOC(=O)C1C(=O)NC(c2ccccc2)=NC1c1ccc(O)c(OC)c1 (stereo not given),2.45% (inactive)
21,CC(C)(C)C(=O)O/N=C(\N)Cc1ccc(-c2csnn2)cc1,-5.08% (inactive)
22,c1ccc(-c2nc(NCc3cccnc3)c3ccccc3n2)cc1,7.56% (inactive)
23,c1ccc(CNc2nc(-c3cccs3)nc3ccccc23)cc1,13.4% (inactive)
24,c1csc(CNc2nc(-c3cccs3)nc3ccccc23)c1,9.19% (inactive)
25,Clc1cccc(-c2nc(NCc3cccnc3)c3ccccc3n2)c1,74.3% (inactive)
